Screening data: PubChem, National Center for Advancing Translational Sciences (NCATS)
Most compounds without a hit are left out; they make up all but 3.2% or so of the library.
GLP1R inv ag: GLP-1 receptor (human) inverse agonism; AID 624417; P43220; Potency, µM (top dose mostly 38.3 µM), without a hit: at the highest dose activity change, negative = inhibition, most hits filed as inhibitors; 410,000 compounds, 1.6% hits; HEK293 GLP-1R CRE-luciferase, luminescence, 24 h; GLP-1R form is constitutively active; also: % is scaled to controls: 0 for no effect and ±100 for the full control effect; nearly all actives have a fitted effect of over 55% in size
Target sequence (P43220 whole entry, looked up): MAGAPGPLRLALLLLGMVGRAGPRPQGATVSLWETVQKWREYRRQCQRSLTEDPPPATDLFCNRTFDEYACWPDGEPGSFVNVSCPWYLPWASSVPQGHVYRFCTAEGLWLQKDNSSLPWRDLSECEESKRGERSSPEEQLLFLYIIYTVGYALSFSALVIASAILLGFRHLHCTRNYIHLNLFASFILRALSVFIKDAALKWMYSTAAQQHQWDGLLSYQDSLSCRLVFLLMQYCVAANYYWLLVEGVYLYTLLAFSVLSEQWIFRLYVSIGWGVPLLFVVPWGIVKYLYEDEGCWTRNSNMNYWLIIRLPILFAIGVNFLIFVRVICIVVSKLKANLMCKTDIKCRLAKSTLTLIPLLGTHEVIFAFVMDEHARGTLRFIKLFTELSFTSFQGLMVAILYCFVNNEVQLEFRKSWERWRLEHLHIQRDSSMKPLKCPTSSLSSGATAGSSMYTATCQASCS
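GLP-1R inverse agonism mode: basal reporter luminescence in engineered HEK293 cells measured after one day of compound exposure at 37 deg C, with a 12 min room-temperature detection step.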
HEK293 tox: cytotoxicity in counter-screen for GLP-1R inverse agonists; 410,000 compounds, 0.13% hits; Potency, µM (titrated, usually from 38.3 µM), for inactives: at the top dose activity change, negative = inhibition, actives largely listed as inhibitors; HEK293 cAMP-luciferase reporter cells, luminescence, 24 h;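 also: loss of luciferase light is scored as toxicity; % is scaled to controls: 0 for no effect and ±100 for the full control effect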
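Compound-treated cells are incubated 24 hr at 37 deg C under 5% CO2 after a 12 hour attachment period, then luciferase detection reagent is added and luminescence is measured following 12 min at room temperature; lowered signal indicates toxicity.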
GLP1R ag: activates the human GLP-1 receptor; HEK293 GLP-1R CRE-luciferase, luminescence, 4-6 h; cells express a hypersensitive GLP-1R form; Potency, µM (titrated, usually from 45.6 µM), for the others: at the highest dose activation, most hits filed as activators; P43220; 380,000 compounds, 0.007% hits; also: % of control where 0% means no effect
ClpP mod: qHTS Assay for Activators of ClpP. ATP-dependent Clp protease proteolytic subunit (Bacillus subtilis (strain 168)), P80244. 340,000 compounds, 1.9% hits. purified B. subtilis ClpP, FRET peptide cleavage, 20 min. Potency, µM (doses to about 57.5 µM), without a hit: at the top dose activity change, negative = active; active = well fitted falling curve with a large enough effect; inconclusive = small, poorly fitted or top-dose-only effect; inactive = no such curve, though single readings can be large or run the other way; also: the source files actives as falling curves though it sought activators and does not explain the sign; nearly all actives have a fitted effect of over 65% in size
Target sequence (P80244 whole entry, looked up): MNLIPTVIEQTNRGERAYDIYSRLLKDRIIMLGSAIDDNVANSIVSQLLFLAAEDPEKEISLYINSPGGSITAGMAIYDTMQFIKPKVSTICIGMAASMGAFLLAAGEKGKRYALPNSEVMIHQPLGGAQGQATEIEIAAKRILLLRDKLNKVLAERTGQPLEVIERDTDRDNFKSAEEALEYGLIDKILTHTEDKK
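Buffer: 100 mM Tris/HCl pH8, 100 mM KCl, 0.05% low protease BSA, 2.5% glycerol, 0.01% Tween-20. ClpP 10 microg/mL final; 20 min RT; delta FRET normalized to ADEP and DMSO controls.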
Active calls of the source: *; ? = inconclusive; . = not tested or not shown. Unless noted, calls follow the shape of the dose curve; as a rule, active = well fitted curve in the direction sought with a large enough effect; inconclusive = small, poorly fitted or top-dose-only effect, or another doubt; inactive = no such curve, though single readings can be large; an effect the other way counts as inactive or inconclusive. Potency is read from the fitted curve at half-maximal effect.

SMILES	GLP1R inv ag	HEK293 tox	GLP1R ag	ClpP mod
COc1cccc(Oc2coc3c(CN4CCOCC4)c(O)ccc3c2=O)c1	-12%	22%	0%	20µM*
CCSc1nc2ccccc2n1C(=O)/C=C/c1ccc(OC)c(OC)c1	?	-30%	-13%	14µM*
COc1ccc(NC(=O)N(Cc2cc3cc(C)ccc3[nH]c2=O)CC2CCCO2)cc1 (centres undefined)	-20%	-22%	6%	-18%
COC(=O)c1cc(-c2c(C)oc3cc(OC)ccc3c2=O)c(C)o1	-15%	-6%	24%	1%
CCn1c(C(=O)NCc2ccccc2Br)cc2oc3ccccc3c21	?	-1%	.	22µM*
COc1cc([N+](=O)[O-])ccc1NC(=O)CC1SC(=Nc2ccc(F)cc2)N(CCC2=CCCCC2)C1=O (centres undefined)	?	-9%	0%	0%
Cc1ccccc1-c1nc(CS(=O)(=O)CC(=O)NCCCc2ccccc2)c(C)o1	?	-3%	-1%	-2%
COc1cccc(C2=CC(c3ccccc3O)NC(C)(C)N2)c1 (centres undefined)	.	.	.	-10%
COC(=O)c1sc2cccc(F)c2c1S(=O)(=O)Nc1cc(OC)cc(OC)c1	14%	4%	.	0%
CCOC(=O)c1ccc(-c2ccc(/C=N/NC(=O)CN(c3ccccc3Br)S(C)(=O)=O)o2)cc1	43%	3%	-2%	18µM*
CCn1cc(CN2CCC(C(=O)Nc3ccc(Oc4ccccc4F)cc3)CC2)cn1	?	-11%	-1%	-1%
O=C1C=C(OCCF)CC(c2ccccc2C(F)(F)F)O1 (centres undefined)	4%	2%	.	3%
Cc1cccnc1NC(=S)NC(=O)c1oc2ccccc2c1C	4.5µM*	?	9%	.
C[C@]12CCC(=O)C=C1CC[C@@H]1[C@@H]2[C@@H](O)C[C@@]2(C)[C@H]1CC[C@]2(O)C(=O)COP(=O)(O)O	.	.	-1%	.
CN(C)S(=O)(=O)Oc1ccsc1C(=O)Nc1cccc(Cl)c1	-13%	6%	14%	2%
c1cc(-c2cccs2)nc(-c2cccs2)c1	-5%	-4%	10%	.
O=C1CCCc2c1cc(C(=O)NC1CCSC1=O)c(=O)n2-c1ccccc1 (centres undefined)	1%	-6%	-9%	25µM*
FC(F)(F)c1cc(-c2cccs2)nc(-n2cc(Br)cn2)n1	?	-7%	1%	32µM*
O=C1c2oc3ccccc3c(=O)c2C(c2ccc(Br)cc2)N1c1ccccn1 (centres undefined)	2%	8%	.	-3%
O=C(Nc1ccc(F)cc1F)NC1CCN(Cc2c(F)cccc2Cl)CC1	8.9µM*	-2%	10%	.
COC(=O)c1cc2oc3ccccc3c2n1Cc1cc(C)ccc1C	11%	5%	.	-12%
COc1cc(-c2nc3ccccn3c2/N=C/c2cccc(F)c2)ccc1O	-10%	16%	-3%	-14%
COC(=O)c1ccccc1NC(=O)N1CCCC1	9%	-14%	8%	16µM*
Cc1oc(-c2ccc(C(=O)NC(C)c3ccccc3)cc2)nc1CS(=O)(=O)c1ccccc1 (centres undefined)	1%	2%	.	4%
COc1ccc(C)cc1NC(=O)CN1C(=O)COc2ccc(S(=O)(=O)NC3CCCC3)cc21	0%	20%	.	1%
SMILES	GLP1R inv ag	HEK293 tox	GLP1R ag	ClpP mod
Cc1ccc(OCc2cc(C(=O)N(C)C3CCCc4ccccc43)no2)cc1C (centres undefined)	11µM*	5%	7%	-6%
COc1ccc(Oc2cc(F)nc(N)n2)cc1	1%	7%	-9%	-2%
O=C(CN1C2CCCC1CC(NC(=O)c1ccco1)C2)Nc1ccccc1C(F)(F)F (centres undefined)	?	-12%	-4%	0%
S=C(NCCc1ccccc1)NCC(c1ccco1)N1CCCCC1 (centres undefined)	7.1µM*	-24%	23%	.
Cc1nc2sc(C(N)=O)c(N)c2c2c1CCCC2	1.1µM*	17%	-6%	.
Cn1c(=O)c2c(nc(N3CCOCC3)n2Cc2ccccc2F)n(C)c1=O	6%	-6%	0%	0%
CCc1ccc(NC(=O)CN2CCCN(S(=O)(=O)c3ccc(F)cc3)CC2)cc1	5µM*	8%	5%	-1%
Cc1ccc(Cn2cc(/C=C(/C#N)C(=O)Nc3cccc(Cl)c3)c3ccccc32)cc1	7%	-11%	.	?
COc1ccc(CC(=O)NCc2ccc3c(c2)CCN3C(=O)c2ccc(C)cc2)cc1OC	-6%	1%	.	-1%
CC(C)C(=O)Nc1ccc([N+](=O)[O-])cc1Br	10%	-14%	-20%	35µM*
COC(=O)c1[nH]c2ccc(C)cc2c1NC(=O)CN1CCN(Cc2ccccc2)CC1	?	?	-2%	14µM*
COc1ccc(C2CC(c3c(O)n(C4CCCCC4)c(=O)[nH]c3=O)=Nc3ccccc3S2)cc1 (centres undefined)	-2%	0%	.	?
O=C(Cn1c(-c2cccs2)cc2cc(F)ccc21)N1CCN(c2ccccc2)CC1	?	-6%	.	16µM*
N/C(=N\OC(=O)c1ccc([N+](=O)[O-])cc1Cl)c1ccccn1	1.8µM*	-2%	-8%	.
Cc1cc(C)c(C#N)c(N2CCSCC2)n1	2%	19%	10%	35µM*
O=C(O)c1cc([N+](=O)[O-])ccc1NCc1cccnc1	6%	0%	1%	-2%
CCC(C)C(=O)Nc1nnc(-c2cccs2)s1 (centres undefined)	3%	1%	10%	32µM*
CCc1cccc(NC2c3ccccc3C(=O)N2c2ccc(C)cn2)c1 (centres undefined)	13µM*	28%	0%	0%
COc1cc2cc(C(c3nnnn3C(C)(C)C)N3CCC(C)CC3)c(=O)[nH]c2cc1OC (centres undefined)	111%	-9%	2%	13µM*
Cc1nn(Cc2c(F)c(F)c(F)c(F)c2F)c(C)c1NC(=O)c1ccc(COc2ccc(Cl)cc2Cl)o1	5µM*	-15%	1%	-3%
COC(=O)c1ccccc1NC(=O)CSc1nc2sc3c(c2c(=O)[nH]1)CCCC3	13%	2%	.	-1%
CCOC(=O)N1CCN(C(=O)c2ccc3nc4ccsc4c(=O)n3c2)CC1	5%	22%	-4%	4%
Clc1ccc(/C=N/NC(=Nc2ccccc2)c2ccccn2)c(Cl)c1	6%	10µM*	3%	1%
Cc1ccc(-n2c(SCC(N)=O)nnc2-c2ccc(S(=O)(=O)N3CCCCC3)cc2)c(C)c1	0%	-13%	3%	25µM*
O=S(=O)(Nc1ccc(C(F)(F)F)cc1)c1ccc2c(c1)OCCO2	?	2%	21%	0%
CCC(C)NC(=O)NC1C(NC(=O)NC(C)CC)N(C)C(=O)N1C (centres undefined)	0%	-5%	-13%	-2%
